Rows were chosen to be rich in hits. Some 4.3% of all compounds tested hit in one or more screens of this group.
MITF TRPM1 HTS: activators of MITF-driven TRPM1 promoter activity in SK-MEL-5 cells; SK-MEL-5 TRPM1-promoter luciferase, 24 h; % of positive control, neutral wells = 0; actives 0.75% (n = 300,000); activation, % at 12.5 µM;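 active = mean activation of at least 80% with every replicate also reaching 80%; inconclusive = mean reaches 80% but some replicate falls short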
esBAF inh: blocks esBAF chromatin remodeling in mouse ES cells; Bmi1-luciferase knock-in reporter, 24 h; 100% = twice the neutral-well signal; reporter increase, % at 12.5 µM; actives 2% (n = 350,000); in the data active = activation above about 40%; inconclusive = no clear call, values can overlap the other calls;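 also: a rise in the Bmi1 reporter signal indicates esBAF inhibition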
HSF-1 act: increases HSF-1 driven luciferase reporter signal. NIH3T3-HGL HSF-1 luciferase reporter, MG132, 8 h; 100% = twice DMSO control signal. activation, % at 9 µM. actives 1.7% (n = 300,000). AID 504408;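 active = mean replicate activation of at least 50% with a set share of replicates each reaching 50%; inconclusive = only one of those two conditions met; inactive = mean below 50% and too few replicates reaching it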
Wnt bcat act: activators of Wnt/beta-catenin signaling; Wnt/beta-catenin reporter cell assay, activator, plate reader; activation, % at 9.35 µM; actives 1.2% (n = 300,000); in the data active = activation above about 30%, passing the limit was not always enough; inconclusive = no clear call, values can overlap the other calls
SMARCA2 activ: activators of SMARCA2 function. MG213 cells, MMTV-luciferase reporter, dexamethasone, overnight. activation, % at 9.1 µM. actives 1% (n = 370,000). AID 652017; in the data active = activation above about 7.8%
HSF1 inh: HSF1 inhibition; AID 2098; actives 0.77% (n = 300,000); NIH3T3-HGL HSE-luciferase, MG132-induced, luminescence 8 h; active compounds read low; activity change, negative = inhibition, % at 7.5 µM (by protocol);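 active = more than half of replicate wells show activity change below -50%, luminescence cut by over half; inconclusive = some wells, but at most half, below -50%; inactive = no replicate well below -50%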;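 also: luciferase reports HSF-1 transcriptional activity via heat shock element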
A number is an active result; . = inactive; ? = inconclusive; / = no result shown.

SMILES	MITF TRPM1 HTS	esBAF inh	HSF-1 act	Wnt bcat act	SMARCA2 activ	HSF1 inh
Cn1c(SCc2ccccc2)nnc1-c1c[nH]c2ccccc12	/	81.3	.	.	.	.
C[C@@H]1CN([C@H](C)CO)C(=O)c2cccc(NS(=O)(=O)c3cccs3)c2O[C@H]1CN(C)S(=O)(=O)c1ccccc1	/	.	/	/	/	/
CN1CCN(c2nc(-c3cc4ccccc4o3)cs2)CC1	.	/	.	/	.	.
CS(=O)(=O)c1ccc2nc(NC(=O)Nc3cccc(Cl)c3)sc2c1	.	/	99	.	.	.
CC(=O)Nc1ccc(S(=O)(=O)C(C#N)c2nc3ccccc3nc2NCCO)cc1 (stereo not given)	.	.	.	46	.	.
C=C(C)Cn1c(SCC(=O)O)nnc1-c1ccc(OC)cc1	/	.	59	/	.	.
O=C(NNc1cccc(Cl)n1)c1ccc(Cl)cc1Cl	/	52.5	.	/	.	.
COc1ccc(C(=O)Nn2c(SCC(=O)NCC3CCCO3)nc3ccccc3c2=O)cc1 (stereo not given)	.	.	.	.	.	-66
CCCN1[C@@H]2Cn3c(ccc(-c4ccccc4F)c3=O)[C@H]1[C@@H](C(=O)NCCOC)[C@@H]2CO	/	.	/	/	/	/
COc1ccc(C(O)c2nc(-c3cc4ccccc4o3)cs2)cc1 (stereo not given)	/	.	/	.	.	/
O=C(O)c1ccc(NC(=O)c2ccccc2Br)c(NC(=O)c2ccccc2Br)c1	/	.	.	.	.	.
CCCc1ccc2oc(C(=O)N(Cc3ccncc3)CC3CCCO3)c(C)c2c1 (stereo not given)	.	.	.	.	.	.
C[C@@H]1CN([C@H](C)CO)C(=O)c2cc(C#CC3CCCCC3)cnc2O[C@H]1CN(C)C	/	.	/	/	/	/
Cc1cccc(C)c1-n1c(C)cc(/C=C2\NC(=O)NC2=O)c1C	/	.	.	/	.	-52
COc1ccc(N(C(=O)c2ccco2)C(C(=O)NC2CCCC2)c2cccs2)cc1 (stereo not given)	.	.	66.3	.	.	.
COc1cccc(C(=O)Nc2cccc(NC(=O)c3ccccc3Cl)c2)c1	/	.	.	.	.	.
Cc1cc(C)nc(NC(=O)NC(=O)c2ccccc2)n1	.	.	.	.	.	.
CS(=O)(=O)c1ccc2nc(NC(=O)C3CC(=O)N(c4ccccc4)C3)sc2c1 (stereo not given)	.	.	.	.	.	.
CCCCn1cnc2cc(NCc3ccncc3)ccc21	.	.	.	/	.	.
CC(=O)NCCc1nc2ccccc2n1CCCCOc1ccccc1	.	.	53.7	.	.	.
N#Cc1ccccc1CSc1ccc(-c2nc3ccccc3[nH]2)cn1	.	/	.	/	.	.
CC(=O)Nc1ccc2nc(-c3cccn3C)[nH]c2c1	/	51	.	.	.	.
CCSc1nnc(NC(=O)c2cccc3ccccc23)s1	.	.	.	.	.	.
Cc1ccc2cc(NC(=O)c3ccccc3C)ccc2n1	100	?	.	.	.	.
CC1CC/C(=C\c2ccc3c(c2)OCO3)C(=O)/C1=C/c1ccc2c(c1)OCO2 (stereo not given)	.	.	87	.	.	.
SMILES	MITF TRPM1 HTS	esBAF inh	HSF-1 act	Wnt bcat act	SMARCA2 activ	HSF1 inh
COc1ccc(-c2ccc(OC)cc2)cc1	?	54	.	/	.	.
O=c1oc2ccccc2cc1-c1nnc(NCc2ccco2)s1	/	.	.	72	.	.
CCN(Cc1ccccc1)C(=O)C1CCN(CC2CC=CCC2)CC1 (stereo not given)	.	/	.	/	.	.
Cc1nc2c(c(N3CCOCC3)n1)OCC(=O)N2	.	.	.	/	.	.
Cc1ncoc1C(=O)Nc1nccs1	.	.	.	.	.	.
CN1C(=O)c2cc(NC(=O)c3cccc(F)c3)ccc2OC[C@@H]2O[C@@H](CC(=O)NC3CCC3)CC[C@H]21	/	.	/	/	/	/
O=C(CCCN1CCC(C(=O)c2ccc(F)cc2)CC1)c1ccc(F)cc1	.	.	.	.	.	.
c1csc(-c2ccc(N3CCOCC3)nn2)c1	.	.	.	34	.	.
O=C(CCNS(=O)(=O)c1cccc2nsnc12)NCc1cccs1	.	/	.	.	.	-80
O=C(Nc1ccc2ccccc2c1)c1ccc(Cl)cc1Cl	.	.	51	39	.	.
COc1ccc(CCNC(=O)C2CCN(S(=O)(=O)c3ccc(OC)c(OC)c3)CC2)cc1OC	.	.	.	.	.	.

Compound activity (PubChem BioAssay)
